Test [1] is described as follows: qHTS assay to identify small molecule antagonists of the estrogen receptor alpha (ER-alpha) signaling pathway using the BG1 cell line in the presence of 0.1 nM 17-beta-estradiol - cell viability counter screen (AID 1259241). Further: nearly all actives have a fitted effect of over 40% in size. The gist of the method: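 Viability in VM7Luc4E2 cells after 22 hr compound exposure under 0.1 nM 17beta-estradiol stimulation, by CellTiter-Fluor.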

Test [2] is described as follows: qHTS assay to identify small molecule antagonists of the androgen receptor (AR) signaling pathway using the MDA cell line in the presence of 0.5 nM R1881 - cell viability counter screen (AID 1259242). Further: nearly all actives have a fitted effect of over 45% in size. The gist of the method: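 MDA-kb2 cells (MMTV-luciferase, AR/GR responsive) were treated with compounds plus 0.5 nM R1881 (final) for 16 hr at 37C, 0% CO2. Viability was then read in the same wells as live-cell protease fluorescence (CellTiter-Fluor, 30 min).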
(In general: In qHTS, concentration-response curves come from the screen itself.)

Test [3] can be described thus: qHTS assay to identify small molecule phospholipidosis (PLD) inducers (AID 1259344; active means well fitted curve in the direction sought with a large enough effect; an effect the other way counts as inactive or inconclusive). The gist of the method:
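HepG2 cells grown on collagen I take up LipidTOX Red while exposed to compound for 24 h; after fixation they are imaged at 20x and pit metrics are extracted.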

Test [4] is described as follows: qHTS assay to identify small molecule HDAC inhibitors (AID 1259364). Further: nearly all actives have a fitted effect of over 45% in size. Further: potency means the concentration at half of the fitted maximal effect. On activity change, negative = inhibition: top concentration of the series differs between compounds. The gist of the method:
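Wild-type HCT-116 cells, plated overnight at 37 C, exposed to compounds 2 hr at 37 C; luminogenic HDAC-Glo substrate then added 30 min at room temperature. Luminescence reports relative endogenous class I/II HDAC activity.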

Test [5] is described as follows: qHTS assay to identify small molecule HDAC inhibitors - cell viability counter screen (AID 1259365). Further: series mostly up to about 92 µM; nearly all actives have a fitted effect of over 50% in size. The procedure, abridged: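 Cytotoxicity was gauged in wild-type HCT-116 cells after a brief 2hr treatment with DMSO-dissolved compounds at 37C and 5% CO2, using CellTiter-Glo luminescence developed for 30min at room temperature.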
A short description of test [6]: qHTS assay to identify small molecule agonists of the sonic hedgehog signaling (Shh) pathway - cell viability counter screen (AID 1259366). Further: nearly all actives have a fitted effect of over 50% in size. The procedure, abridged: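 Stable Gli1-Luc NIH/3T3 clone, 2,000 cells/well. Compound exposure 24hr at 37C. Read-out: CellTiter-Fluor fluorescence.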
The nature of test [7]: qHTS assay to identify small molecule agonists of the sonic hedgehog signaling (Shh) pathway (AID 1259368; calls by dose curve;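 further: NIH/3T3-derived 3T3Gli1-Luc cells carrying a stable Gli1-driven firefly luciferase reporter; series mostly up to about 92 µM; nearly all actives have a fitted effect of over 15% in size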). The procedure, abridged:
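NIH/3T3-derived 3T3Gli1-Luc cells with stably integrated Gli1-driven firefly luciferase, 2,000 cells/well, compounds added after 4 hr. Incubated 24 hr at 37C, 5% CO2; luminescence read after 30 min with luciferase reagent at room temperature.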

Test [8] in a line: qHTS assay to identify small molecule antagonists of the sonic hedgehog signaling (Shh) pathway - cell viability counter screen (AID 1259367). Further: nearly all actives have a fitted effect of over 55% in size. Further: potency means the concentration at half of the fitted maximal effect. The gist of the method: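 After a 4 hr settling period, 3T3 Gli1-Luc cells were treated with DMSO-dissolved chemicals and conditioned medium, kept 24 hr at 37C in 5% CO2, and assayed for viability by CellTiter-Fluor fluorescence following 1 hr reagent incubation.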

Test [9] has as its target Androgen receptor (Homo sapiens) (UniProt P10275). The experiment in a line: qHTS assay to identify small molecule antagonists of the androgen receptor (AR) signaling pathway using the MDA cell line in the presence of 0.5 nM R1881 (AID 1259243). Further: nearly all actives have a fitted effect of over 50% in size. The procedure, abridged:
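MDA-kb2 cells (MMTV-luciferase, responsive to AR and GR) at 3,000/well, rested 5 h at 37C, 0% CO2, then given compounds plus 0.5 nM R1881 (final) for 16 hr. Luciferase read with ONE-Glo after 30 min at room temperature.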

Values without a mark were called inactive. Results filed as inconclusive are left out. Active and inactive are the calls of the source. Unless noted, the call rests on the fitted dose curve; in most records, active means well fitted curve in the direction sought with a large enough effect in the repeat runs; inconclusive means weak or mixed curves; inactive means no such curve, though single readings can be large; an effect the other way counts as inactive or inconclusive.
On the % scale 0 is the no-effect control and ±100 the full control effect.

Androgen receptor (Homo sapiens), sequence (P10275 whole entry, looked up): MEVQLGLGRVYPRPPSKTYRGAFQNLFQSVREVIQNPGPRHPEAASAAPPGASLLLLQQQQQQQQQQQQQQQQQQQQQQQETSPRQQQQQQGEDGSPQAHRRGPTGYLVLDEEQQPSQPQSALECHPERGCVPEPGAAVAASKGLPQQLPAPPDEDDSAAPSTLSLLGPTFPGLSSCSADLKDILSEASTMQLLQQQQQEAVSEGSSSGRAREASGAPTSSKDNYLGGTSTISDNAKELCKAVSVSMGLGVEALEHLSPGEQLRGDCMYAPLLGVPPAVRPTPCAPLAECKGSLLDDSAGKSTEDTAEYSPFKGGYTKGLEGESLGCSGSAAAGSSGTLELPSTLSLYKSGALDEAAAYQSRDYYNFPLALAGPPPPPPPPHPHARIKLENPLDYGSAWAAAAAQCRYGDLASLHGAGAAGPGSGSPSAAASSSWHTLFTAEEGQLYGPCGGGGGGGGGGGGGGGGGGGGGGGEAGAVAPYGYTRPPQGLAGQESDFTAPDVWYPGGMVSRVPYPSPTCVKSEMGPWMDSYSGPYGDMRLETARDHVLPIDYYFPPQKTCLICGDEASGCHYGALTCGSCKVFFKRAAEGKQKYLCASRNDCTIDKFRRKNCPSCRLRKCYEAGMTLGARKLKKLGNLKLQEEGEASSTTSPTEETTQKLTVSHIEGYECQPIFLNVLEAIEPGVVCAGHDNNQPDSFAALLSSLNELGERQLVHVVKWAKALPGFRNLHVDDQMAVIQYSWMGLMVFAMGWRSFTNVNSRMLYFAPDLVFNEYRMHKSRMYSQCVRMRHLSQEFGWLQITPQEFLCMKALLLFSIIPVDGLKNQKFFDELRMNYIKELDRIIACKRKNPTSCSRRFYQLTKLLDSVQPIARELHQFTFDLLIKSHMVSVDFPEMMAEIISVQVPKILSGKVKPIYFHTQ

For `O=C(O)[C@@H]1CSCN1`, the Potency entry in test [1], in test [4], in test [6] and in test [7] was “inactive” throughout. Also, the outcome in test [2], in test [3] and in [5] was inactive.

In the case of `NC/C=C/C(=O)O`, the Potency result in test [1], in test [4], in test [6] and in test [7] was “inactive” throughout. The result in test [2], in [3] and in test [5] was inactive.

In the case of `CC1(C)S[C@@H]2[C@H](NC(=O)C(C(=O)O)c3ccccc3)C(=O)N2[C@H]1C(=O)O` (some centres not stated), the Potency entry in test [1], in [4], in test [6], in test [8] and in test [7] was “inactive” in each case. Further, the result in [2], in [3] and in test [5] was inactive.

As for `O=C(O)CN(CCN(CC(=O)O)CC(=O)O)CCN(CC(=O)O)CC(=O)O`, the activity change, negative = cytotoxicity in test [1] was -1.86% [at 19 µM]; in [5], 3.61% [at 19 µM]. Also, the viability change, negative = cytotoxic in test [2] was 3.41% [at 19 µM]; in test [6] it was -18.4% [at 19 µM]; in [8], -7.04% [at 19 µM]. Also, the outcome in test [3] was inactive. Besides, the activity change, negative = inhibition in [4] was 3.25% [at 19 µM]. Also, in test [7], the activity change was 0.166% [at 18.9 µM, hits give high values].

In the case of `CC(C)NC[C@@H](O)COc1cccc2ccccc12`, the Potency result in test [1], in [4], in [6], in test [8] and in test [7] was “inactive” each time. Moreover, the result in test [2], in test [3] and in test [5] was inactive.

For the compound `CN(C)CC[C@@H](c1ccc(Cl)cc1)c1ccccn1`, the Potency entry in test [1], in test [4], in test [6], in test [8] and in test [7] was “inactive” in each case. Also, the result in [2] and in test [5] was inactive. The PLD induction in [3] is 19.5% [at 1.53 µM].

In the case of `Cc1ccc([N+](=O)[O-])cc1Cl`, the Potency result in test [1], in test [4], in [6], in [8] and in test [7] was “inactive” each time. Also, the result in test [2] and in test [5] was inactive.

Consider `NC1=NCC2c3ccccc3Cc3ccccc3N12` (configuration not stated), for which the Potency entry in test [1], in test [4], in test [6], in [8] and in test [7] was “inactive” each time. Further, the outcome in [2], in test [3] and in test [5] was inactive.

Take `COc1ccc2nc(NC(=O)Nc3ccccc3)sc2c1`: the Potency entry in test [1], in test [6], in test [8] and in [7] was “inactive” each time. The result in [2], in test [3] and in [5] was inactive. In addition, the Potency in test [4] is 3.35 µM (active).

In the case of `CCCCNc1cc(C(=O)O)cc(S(N)(=O)=O)c1Oc1ccccc1`, the Potency entry in test [1], in test [4], in test [6], in test [8] and in test [7] was “inactive” throughout. The result in [2], in [3] and in [5] was inactive.

As for `C=CC(C)(O)CC/C=C(\C)CCC=C(C)C` (configuration not stated), the Potency result in [1], in test [4], in [6], in test [8] and in test [7] was “inactive” in each case. In addition, the result in test [2], in test [3] and in [5] was inactive.

Consider `CN1C(=O)CC(c2ccccc2)C1=O` (configuration not stated), for which the Potency entry in [1], in test [4], in test [6] and in [7] was “inactive” each time. For the same compound, the result in test [2], in test [3] and in test [5] was inactive.

As to `CC(=O)Oc1cc(C(C)C)c(OCCN(C)C)cc1C`, the Potency result in test [1], in test [4], in [6] and in [7] was “inactive” throughout. The outcome in test [2], in [3] and in [5] was inactive.

`CC1CN(c2ccccc2)NC1=O` (configuration not stated): the Potency entry in test [1], in test [6] and in test [8] was “inactive” each time. For the same compound, the result in test [2] and in test [5] was inactive. In addition, in [4], the Potency was 24.3 µM (active).

Take `CCOc1ccc(NS(=O)(=O)c2ccc(N)cc2)nn1`: the Potency result in test [1], in test [4], in [6], in [8] and in test [7] was “inactive” in each case. Besides, the result in [2], in test [3] and in test [5] was inactive.

In the case of `O=c1[nH]cnc2c1ncn2[C@@H]1O[C@H](CO)[C@@H](O)[C@H]1O`, the Potency result in test [1], in test [4], in test [6], in test [8] and in test [7] was “inactive” throughout. Besides, the outcome in test [2], in test [3] and in [5] was inactive.

`Oc1ccccc1C=NCc1ccccc1`: the Potency entry in test [1], in test [4], in [6] and in test [7] was “inactive” in each case. Moreover, the result in test [2], in test [3] and in [5] was inactive.

As for `CCCC1CCC(=O)O1` (configuration not stated), the Potency entry in test [1], in test [4] and in [6] was “inactive” in each case. Also, the outcome in test [2] and in test [5] was inactive.

With `O=C(O[C@@H](C(=O)O)[C@@H](OC(=O)c1ccccc1)C(=O)O)c1ccccc1`, the Potency result in test [1], in [4], in test [6], in test [8] and in [7] was “inactive” each time. For the same compound, the result in [2] and in [5] was inactive.

As for `Cc1ccc([N+](=O)[O-])c(N)c1`, the outcome in [2] and in test [5] was inactive. The Potency result in test [4] and in [7] was “inactive” each time.

As to `CCCS(=O)c1ccc2nc(NC(=O)OC)[nH]c2c1` (configuration not stated), the outcome in [2] and in [5] was inactive. In addition, the Potency result in test [9], in test [6] and in [8] was “inactive” throughout. Moreover, in [4], the Potency is 5.96 µM (active).

Turning to `Cc1onc(-c2ccccc2)c1C(=O)Cl`, the Potency result in test [1], in test [4], in test [6], in [8] and in test [7] was “inactive” throughout. For the same compound, the result in test [2] and in [5] was inactive.

Consider `COc1cc2c(cc1N)oc1ccccc12`, for which the Potency result in [1] and in test [7] was “inactive” each time. The result in test [2] and in [5] was inactive. For the same compound, the Potency in test [8] is 62.4 µM (active).

As to `CCCCCCCCc1ccc(S(=O)(=O)O)cc1`, the Potency result in test [1], in test [4], in test [6], in test [8] and in test [7] was “inactive” in each case. Besides, the result in test [2] and in [5] was inactive.

Take `Cc1c(N)cccc1N`: the Potency entry in test [1], in test [4], in test [6], in [8] and in test [7] was “inactive” each time. Moreover, the result in [2] and in [5] was inactive.

Regarding `CC(=O)Nc1ccc(C)c(Cl)c1`, the Potency result in test [1], in [4], in test [6], in test [8] and in test [7] was “inactive” in each case. Besides, the outcome in test [2] and in test [5] was inactive.

Turning to `CC1=NN(c2cc(Cl)c(S(=O)(=O)O)cc2Cl)C(=O)C1N=Nc1ccc(S(=O)(=O)O)cc1` (configuration not stated), the Potency in [4] is 27.3 µM (active). Moreover, the call in test [5] was inactive. Further, in test [7], the Potency result was “inactive”.

In the case of `CCOC(=O)CS`, the Potency entry in [1], in test [6] and in test [7] was “inactive” in each case. Further, the result in [2] and in test [5] was inactive. Besides, the Potency in [4] is 25 µM (active).

Source of the values: PubChem BioAssay (Tox21).
